In the library only some 2.7% were active in any assay of this set; here they are far more common.
CFTR F508del cor: correctors of CFTR F508del function in bronchial epithelial cells; AID 720511; CFBE cells, YFP halide quenching; stimulated with forskolin plus potentiator P3; % fluorescence drop versus neutral controls; activity (quench increase), % at 7.58 µM; 350,000 tested, 0.36% active;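 active = mean added fluorescence quench of at least 8% versus neutral control, with both replicates also reaching 8%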;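 note: cells transiently co-express mutant CFTR-F508del with the halide-sensitive YFP; corrector assay measuring rescue of mutant channel to the surface after 24 h compound exposure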
Wnt bcat act: Wnt/beta-catenin pathway activation. Wnt/beta-catenin reporter cell assay, activator, plate reader. activation, % at 9.35 µM. 300,000 tested, 1.2% active; in the data active = activation above about 30%, passing the limit was not always enough
INS-1E GSIS act: primary screen for activators of insulin secretion dependent on glucose, INS-1E cells, GLuc reporter luminescence | 370,000 tested, 0.61% active | activation, % at 16.6 µM | INS-1E GLuc reporter insulin secretion, 2-3 h;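 active = lowest replicate activation of at least 40%, so every replicate reaches that level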
MITF act: increases MITF-driven TRPM1 promoter luciferase signal. SK-MEL-5 TRPM1-promoter luciferase, 24 h; % of positive control, neutral wells = 0. activation, % at 12.5 µM. 300,000 tested, 0.75% active;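 active = mean activation of at least 80% with every replicate also reaching 80%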
Env fusion inh: blocks HIV Env-driven cell-cell fusion; HeLa-JRFL Env/CEM21 cell fusion, luciferase; inhibition, % at 12.3 µM; 360,000 tested, 1.1% active; AID 651610;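 active = mean replicate inhibition score of at least 50 and every replicate individually at or above 50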
Hits are given with their value; . = inactive; ? = inconclusive; / = no result given; [ ] = dose if it differs, or a comment.

SMILES	CFTR F508del cor	Wnt bcat act	INS-1E GSIS act	MITF act	Env fusion inh
Cn1c(=O)c2c(ncn2CC(=O)OCC(=O)NCc2ccccc2Cl)n(C)c1=O	/	36	.	.	.
COc1cccc(C(=O)N2C[C@H]3[C@@H](c4ccccc42)[C@@H](CO)N3Cc2cccnc2)c1	.	/	.	/	/
Oc1ccc(NCc2ccccc2OCc2ccccc2)cc1	.	39.5	.	.	.
CCOC(=O)C1CCN(C(=O)c2cc3c(ccc4ccccc43)o2)CC1	.	42	.	96	.
C[C@H](CO)N1C[C@H](C)[C@@H](CN(C)S(=O)(=O)c2ccccc2)Oc2ccc(NC(=O)Cc3ccccc3)cc2CC1=O	.	/	.	/	.
O=c1oc(CCO)cc2ccc(C#Cc3ccsc3)cc12	.	32.9	.	115.2	.
CC1CCN(S(=O)(=O)c2ccc([N+](=O)[O-])cc2)CC1	.	.	.	.	.
COc1ccccc1-c1cc(NC=O)c2ncc(-c3cccc(C(=O)N(C)C)c3)n2c1	.	/	.	/	.
CCOC(=O)c1ccc(NC2c3ncccc3C(=O)N2Cc2ccc(F)cc2)cc1 (stereo not given)	/	/	.	.	93
COc1ccc(CCNC(=O)COC(=O)Cc2c[nH]c3ccccc23)cc1OC	.	.	51.8	.	.
C[C@H](CO)N1C[C@H](C)[C@H](CN(C)Cc2ccc(-c3ccccc3)cc2)Oc2ccc(NC(=O)CCCN(C)C)cc2CC1=O	.	/	.	/	/
O=C(c1ccc2c3n(nc2c1)-c1ccc(Cl)cc1CO3)N1CCOCC1	.	33	.	126	.
Nc1nc(Nc2ccccc2)sc1C(=O)c1ccccc1	.	50.5	.	/	.
O=C(CSC1CN(C(c2ccccc2)c2ccccc2)C1)N/N=C/c1ccc(Cl)cc1Cl	.	.	.	.	65
COc1ccc(C(=O)/C=C/c2ccc(N(C)C)cc2)c(OC)c1	18	.	.	/	.
C[C@@H]1CCCCO[C@H](CN(C)C(=O)Nc2ccc(F)cc2)[C@@H](C)CN([C@H](C)CO)C(=O)c2cc(NS(C)(=O)=O)ccc2O1	.	/	.	/	.
C[C@H](CO)N1C[C@H](C)[C@@H](CN(C)C(=O)c2ccncc2)Oc2ncc(C#C[C@@H](C)O)cc2C1=O	.	/	.	/	.
CCc1nc2ccccc2c(C(=O)OCC(=O)Nc2cccc(S(=O)(=O)N3CCOCC3)c2)c1C	/	/	/	.	100
CCOc1ccc(-n2c(SCC(=O)N3CCc4ccccc43)nnc2-c2c[nH]c3ccccc23)cc1	.	.	.	/	.
COc1ccc(N2CC(C)Cn3c2nc2c3c(=O)n(Cc3ccccc3)c(=O)n2C)c(OC)c1 (stereo not given)	.	.	.	.	.
CN1C(=O)c2cc(NC(=O)c3ccc(F)cc3)ccc2OC[C@@H]2O[C@H](CC(=O)NCC3CC3)CC[C@@H]21	.	/	.	/	.
O=C(c1cc(COc2ccc(F)cc2F)on1)N1CC2C[C@@H]3CC1C[C@H](C2)C3	.	.	.	?	.
O=C(CN1CCN(S(=O)(=O)c2ccc(F)c(Cl)c2)CC1)N1CCc2ccccc2C1	15.9	.	.	.	.
O=C1/C(=C/c2ccncc2)SC(=S)N1N1CCOCC1	.	.	.	/	.
O=C(CNCCO)N1CCc2ccccc21	/	/	/	.	/
SMILES	CFTR F508del cor	Wnt bcat act	INS-1E GSIS act	MITF act	Env fusion inh
O=C(CSc1ccc(Cl)cc1)N1CCN(c2ncc(C(F)(F)F)cc2Cl)CC1	/	.	/	.	.
COc1ccccc1OCC(=O)Nc1ccc2c(c1)OCO2	.	.	.	.	.
C[C@H](CO)N1C[C@H](C)[C@H](CN(C)C(=O)Cc2ccncc2)Oc2ncc(C#CC3(O)CCCC3)cc2C1=O	.	/	.	/	.
O=C(NCC(c1cccs1)N1CCOCC1)c1ccc(OCc2ccccc2)cc1 (stereo not given)	9.1	.	.	.	.
O=C1c2cccnc2C(Nc2ccc(Br)cc2)N1Cc1cccs1 (stereo not given)	.	.	.	.	.
COc1ccc(/C=C/C(=O)C2CC2)cc1COc1c(C)cccc1C	.	.	.	.	.
COc1ccc(OCc2cc(C(=O)N3C[C@H]4CC[C@H]3C4)no2)c(Cl)c1	.	.	.	84	.
O=C(Nc1ccc(OC(F)F)cc1)Nc1cccc(C(F)(F)F)c1	/	/	/	.	75
C[C@H]1CCCCO[C@@H](CN(C)C(=O)Nc2ccccc2)[C@@H](C)CN([C@@H](C)CO)C(=O)c2cc(NC(=O)Nc3cccc4ccccc34)ccc2O1	.	/	.	/	.
CCCc1[nH]nc2c1C(Cc1ccccc1)C(C#N)=C(N)O2 (stereo not given)	/	.	.	.	64
Cc1ccc(C(=O)/C=C/c2ccccc2[N+](=O)[O-])cc1	.	50	.	.	.
C/C=C/c1ccc(C2[C@H]3CNC[C@@H]2N3Cc2nccs2)cc1 (stereo not given in full)	.	/	.	/	/
O=C(Nc1nc2ccccc2s1)Nc1ccc(F)cc1F	.	38	.	/	.
Cc1ccc(C)c(NC(=S)c2ccc3ccccc3n2)c1	/	.	.	.	.
COc1ccc(S(=O)(=O)N2CCC(C(=O)NCc3ccccn3)CC2)cc1OC	/	/	46	.	/
CCCC(=O)Nc1ccc2c(c1)OC[C@H](C)N(Cc1ccccc1)C[C@@H](C)[C@H](OC)CN(C)C2=O	.	/	.	/	.
Clc1ccc(/C=N/Nc2ccccn2)cc1	.	56.4	.	.	.
CCCCNC(=O)C1(C)CCC(=O)N1C1CCN(Cc2ccccc2)CC1 (stereo not given)	.	.	.	/	64
Cc1noc(C)c1NC(=O)N(C)C[C@H]1Oc2c(NC(=O)C3CCOCC3)cccc2C(=O)N([C@@H](C)CO)C[C@H]1C	.	/	.	/	/
Clc1ccc2nc(CSc3nnc(-c4c[nH]c5ccccc45)o3)cn2c1	.	.	.	.	.
O=c1c2ccccc2ncn1CCCOc1ccccc1[N+](=O)[O-]	/	.	.	.	.
CSc1ccccc1OCc1cc(C(=O)N2CCN(C)C(c3ccccc3)C2)no1 (stereo not given)	.	.	.	.	.
CC(C)CC#Cc1ccc2c(c1)O[C@@H](CN(C)C(=O)c1cccc(F)c1)[C@@H](C)CN([C@H](C)CO)S2(=O)=O	.	/	.	/	.
COc1ccc(Nc2ncc(C(=O)N3CCN(c4ccc(F)cc4)CC3)c3ccccc23)cc1	/	.	/	.	93
Cc1ccc(S(=O)(=O)N(C)C[C@@H]2Oc3ncc(-c4ccccc4)cc3C(=O)N([C@H](C)CO)C[C@H]2C)cc1	.	/	.	/	.
SMILES	CFTR F508del cor	Wnt bcat act	INS-1E GSIS act	MITF act	Env fusion inh
CN(C)CC(=O)Nc1ccc2c(c1)[C@H]1C[C@@H](CC(=O)NCCc3ccccc3)O[C@H](CO)[C@H]1O2	.	/	.	/	59.8[16.7 µM]
CC(C)[C@@H]1C(=O)N[C@@H](c2ccccc2)CC=CC[C@H](C)Oc2ccccc2C(=O)N1C (mixture of isomers)	/	/	.	/	/
Cc1ccsc1C(=O)OCC(=O)N(C)C1CCCCC1	.	48.4	.	.	/
O=C(Cn1[nH]c(=O)c2ccccc2c1=O)OCC(=O)c1ccc(F)cc1	.	.	53	.	.
O/N=C/c1ccc(OCc2ccccc2)c(Br)c1	/	41.7	.	.	/
CCCC(=O)Nc1ccc(C(=O)COC(=O)C2=COCCO2)cc1	.	.	.	.	.
